Assay results as given in PubChem BioAssay (Tox21).
“And” between values parts separate entries of the source, which are not always exact repeats. Equal entries are not always repeated. Records with an inconclusive call do not appear. Where a call stands in place of a potency, no number is given. Where a structure was tested more than once in an assay, its records may differ in their call. The source made the active and inactive calls. Unless noted, calls follow the shape of the dose curve; as a rule, active = well fitted curve in the direction sought with a large enough effect in the repeat runs; inconclusive = weak or mixed curves; inactive = no such curve, though single readings can be large; an effect the other way counts as inactive or inconclusive.

Tests used:
[1] = qHTS assay to identify small molecule agonists of the RXR signaling pathway - cell viability counter screen (AID 1159529); also: nearly all actives have a fitted effect of over 50% in size; also: potency is read from the fitted curve at half-maximal effect
How it was run: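 Steps: seed RXR-alpha-UAS-bla HEK 293T cells in assay medium containing 2% charcoal-stripped FBS; incubate 5 hr; add compounds in DMSO; incubate 16 hr at 37 C; after the bla read, add CellTiter-Glo and read luminescence at 30 min.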

[2] = qHTS assay to identify small molecule antagonists of the retinoid acid receptor (RAR) signaling pathway - cell viability counter screen (AID 1159551); also: nearly all actives have a fitted effect of over 35% in size; also: potency is read from the fitted curve at half-maximal effect
How it was run: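 Cytotoxicity counter screen: ATP content quantified by CellTiter-Glo luminescence in C3RL4 cells treated 6 hr at 37 C with compound and retinol (1 uM final). Cells plated at 1,000/well and cultured overnight before dosing.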

[3] = qHTS assay to identify small molecule antagonists of the estrogen related receptor (ERR) signaling pathway from Tox21 library - cell viability counter screen (AID 1224834); also: nearly all actives have a fitted effect of over 30% in size; also: potency is read from the fitted curve at half-maximal effect
How it was run: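 CellTiter-Fluor fluorescence, read after 30 min at 37 C, measures viability of ERR cells. Cells plated at 2,000/well and incubated 6 h before pin-tool compound addition, then exposed 17.5 hours at 37 C.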

[4] = target: Luciferin 4-monooxygenase (Photinus pyralis) (UniProt P08659); test: qHTS assay to identify small molecule inhibitors of firefly luciferase (AID 1224835); also: nearly all actives have a fitted effect of over 25% in size; also: potency is read from the fitted curve at half-maximal effect
How it was run: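 Inhibition of purified Photinus luciferase is measured by luminescence. Substrate levels (D-luciferin, ATP) sit at their KM values. Each compound is tested in a concentration series.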

[5] = qHTS assay to identify small molecule agonists of the constitutive androstane receptor (CAR) signaling pathway - cell viability counter screen (AID 1224836); also: nearly all actives have a fitted effect of over 45% in size; also: potency is read from the fitted curve at half-maximal effect
How it was run: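 Cells were seeded and incubated 4 hrs. Compounds were added across 15 concentrations together with PK11195 at 0.75 uM final. Plates were incubated 23 hrs at 37 C. CellTiter-Fluor was added and fluorescence measured.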

[6] = qHTS assay to identify small molecule antagonists of the constitutive androstane receptor (CAR) signaling pathway - cell viability counter screen (AID 1224837); also: nearly all actives have a fitted effect of over 45% in size; also: potency is read from the fitted curve at half-maximal effect
How it was run: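 Cytotoxicity counter-screen: CellTiter-Fluor fluorescence after 23 h compound exposure (15-point qHTS) in double-stable HepG2-CYP2B6-hCAR cells, with 50 nM CITCO added.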

[7] = target: Nuclear receptor subfamily 1 group I member 3 (Homo sapiens) (UniProt Q14994); test: qHTS assay to identify small molecule agonists of the constitutive androstane receptor (CAR) signaling pathway (AID 1224839); also: nearly all actives have a fitted effect of over 15% in size; also: potency is read from the fitted curve at half-maximal effect;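 as to activation: HepG2 cells stably carrying human CAR and a CYP2B6 luciferase reporter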
How it was run: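 Cells were plated and incubated 4 hrs, then dosed with compounds at 15 concentrations. PK11195 was added to 0.75 uM final. After 24 hrs at 37 C, luciferase luminescence was measured.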

[8] = qHTS assay to identify small molecule antagonists of the estrogen related receptor signaling pathway with the pleiotropic PPARgamma coactivator (PGC) from Tox21 10K library - cell viability counter screen (AID 1224840; active = well fitted cell-killing curve with a large enough effect in the repeat runs, not every such curve was filed as active; also: nearly all actives have a fitted effect of over 40% in size; also: potency is read from the fitted curve at half-maximal effect)
How it was run: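 Counter-screen for cytotoxicity: after 17.5 h compound exposure at 37 C, CellTiter-Fluor reagent added to PGC/ERR cells for 30 min and fluorescence read. Cells were seeded at 2,000 per well 6 h before dosing.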

[9] = target: Thyrotropin receptor (Homo sapiens) (UniProt P16473); test: qHTS assay to identify small molecule agonists of the thyroid stimulating hormone receptor (TSHR) signaling pathway (AID 1224843; calls by dose curve; also: nearly all actives have a fitted effect of over 45% in size; also: potency is read from the fitted curve at half-maximal effect)
How it was run: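 A cell-based cAMP HTRF format was run in TSHR-transfected HEK293 cells, 800 per well. Treatment: 30 min, room temperature. Detection: 1 h with labelled cAMP and anti-cAMP cryptate. Concentration-response over 15 points, three replicates.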

[10] = qHTS assay to identify small molecule antagonists of the estrogen related receptor (ERR) signaling pathway - cell viability counter screen (AID 1224818);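 also: viability measured after 17.5 h of compound exposure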
How it was run: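 Cytotoxicity counter screen: fluorescence from CellTiter-Fluor, added after 17.5 h compound exposure at 37 C and read 30 min later. ERR cell line seeded at 2,000 cells/well, preincubated 6 h before dosing.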

[11] = qHTS assay to identify small molecule antagonists of the estrogen related receptor signaling pathway with the pleiotropic PPARgamma coactivator (PGC) cell viability counter screen (AID 1224822)
How it was run: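 Viability counter-screen read by fluorescence intensity after 30 min with CellTiter-Fluor at 37 C; PGC/ERR reporter cells were exposed to compounds for 17.5 h at 37 C following a 6 h preincubation.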

[12] = target: Nuclear receptor subfamily 1 group I member 3 (Homo sapiens) (UniProt Q14994); test: qHTS assay to identify small molecule antagonists of the constitutive androstane receptor (CAR) signaling pathway (AID 1224838);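 also: HepG2 cells stably expressing hCAR with CYP2B6 luciferase reporter stimulated by CITCO; nearly all actives have a fitted effect of over 40% in size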; also: potency is read from the fitted curve at half-maximal effect
How it was run: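 Antagonism measured as luciferase signal (ONE-Glo, 30 min, room temperature) in CAR-stimulated cells: HepG2-CYP2B6-hCAR double-stable line exposed 24 hr at 37 C to compound in a 15-point series plus 50 nM CITCO.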

[13] = qHTS assay to identify small molecule antagonists of the estrogen related receptor signaling pathway with the pleiotropic PPARgamma coactivator (PGC) from Tox21 10K library (AID 1224841; call rule not given here; also: actives are mostly falling curves and most rising ones were filed inactive; nearly all actives have a fitted effect of over 50% in size)
How it was run: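 Luminescence (One-Glo, 30 min at room temperature) after 18 h compound treatment at 37 C of PGC/ERR reporter cells plated at 2,000 cells/well and settled 6 h beforehand.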

[14] = qHTS assay to identify small molecule agonists of the estrogen related receptor signaling pathway with the pleiotropic PPARgamma coactivator (PGC) from Tox21 10K library (AID 1224842); also: nearly all actives have a fitted effect of over 15% in size
How it was run: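 Luminescence from One-Glo (30 min, room temperature) measured after PGC/ERR cells had 18 h at 37 C with pinned compound (23 nL in DMSO). Cells had been seeded at 2,000 per well and pre-incubated 6 h.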

[15] = qHTS assay to identify small molecule antagonists of the retinoic acid receptor (RAR) signaling pathway (AID 1159552; also: nearly all actives have a fitted effect of over 50% in size; also: potency is read from the fitted curve at half-maximal effect)
How it was run: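 Retinol at 1 uM final stimulated RARE-luciferase expression in C3RL4 cells exposed to test compounds for 6 hr at 37 C. Reduced luminescence, read 30 min after detection reagent, indicated pathway antagonism.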

[16] = qHTS assay to identify small molecule agonists of the retinoic acid receptor (RAR) signaling pathway (AID 1159553); settings: C3RL4 RARE luciferase reporter, agonist, 6 h; activation: at 73.3 µM (top of the series) unless noted; also: potency is read from the fitted curve at half-maximal effect
How it was run: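 Luminescence was measured 30 min after luciferase reagent addition at room temperature. Before that, C3RL4 reporter cells (1,000 per well, plated overnight) were treated with compound for 6 hr at 37 C and 5% CO2.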

Chain of Thyrotropin receptor (Homo sapiens) (P16473 whole entry, looked up): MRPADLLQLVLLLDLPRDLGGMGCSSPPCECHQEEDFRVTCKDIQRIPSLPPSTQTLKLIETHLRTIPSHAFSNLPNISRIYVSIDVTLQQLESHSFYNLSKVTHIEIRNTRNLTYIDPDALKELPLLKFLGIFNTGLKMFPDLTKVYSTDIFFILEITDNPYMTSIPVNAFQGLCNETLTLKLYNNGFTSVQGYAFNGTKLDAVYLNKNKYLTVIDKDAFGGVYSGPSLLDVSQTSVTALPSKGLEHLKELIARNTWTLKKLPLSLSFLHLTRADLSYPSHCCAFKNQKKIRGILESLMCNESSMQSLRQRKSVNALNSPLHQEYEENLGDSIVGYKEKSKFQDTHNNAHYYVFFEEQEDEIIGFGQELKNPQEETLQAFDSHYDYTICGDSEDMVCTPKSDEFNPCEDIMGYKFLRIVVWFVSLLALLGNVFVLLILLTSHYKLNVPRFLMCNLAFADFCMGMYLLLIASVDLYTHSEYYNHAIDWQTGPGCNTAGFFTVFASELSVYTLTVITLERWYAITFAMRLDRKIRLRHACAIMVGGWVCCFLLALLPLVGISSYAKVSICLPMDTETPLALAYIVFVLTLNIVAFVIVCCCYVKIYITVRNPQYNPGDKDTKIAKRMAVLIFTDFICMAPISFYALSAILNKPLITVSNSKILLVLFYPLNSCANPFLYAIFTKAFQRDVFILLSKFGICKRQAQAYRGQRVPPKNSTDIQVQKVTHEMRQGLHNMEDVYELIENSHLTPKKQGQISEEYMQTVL
Chain of Luciferin 4-monooxygenase (Photinus pyralis) (P08659 whole entry, looked up): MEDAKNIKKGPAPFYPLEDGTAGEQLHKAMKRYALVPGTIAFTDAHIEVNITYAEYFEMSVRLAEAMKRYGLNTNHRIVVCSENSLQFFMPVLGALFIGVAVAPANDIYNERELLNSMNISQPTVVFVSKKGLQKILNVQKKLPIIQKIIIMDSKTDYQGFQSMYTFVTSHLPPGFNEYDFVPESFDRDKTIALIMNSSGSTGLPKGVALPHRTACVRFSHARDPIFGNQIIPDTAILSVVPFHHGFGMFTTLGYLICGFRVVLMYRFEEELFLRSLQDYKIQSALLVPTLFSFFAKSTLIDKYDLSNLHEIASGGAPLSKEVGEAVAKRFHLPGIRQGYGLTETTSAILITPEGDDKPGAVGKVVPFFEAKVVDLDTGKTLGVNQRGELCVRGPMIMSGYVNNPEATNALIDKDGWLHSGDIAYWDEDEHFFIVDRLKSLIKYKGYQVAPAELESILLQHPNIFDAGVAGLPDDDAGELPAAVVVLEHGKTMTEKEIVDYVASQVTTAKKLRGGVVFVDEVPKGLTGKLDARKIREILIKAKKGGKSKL
Chain of Nuclear receptor subfamily 1 group I member 3 (Homo sapiens) (Q14994 whole entry, looked up): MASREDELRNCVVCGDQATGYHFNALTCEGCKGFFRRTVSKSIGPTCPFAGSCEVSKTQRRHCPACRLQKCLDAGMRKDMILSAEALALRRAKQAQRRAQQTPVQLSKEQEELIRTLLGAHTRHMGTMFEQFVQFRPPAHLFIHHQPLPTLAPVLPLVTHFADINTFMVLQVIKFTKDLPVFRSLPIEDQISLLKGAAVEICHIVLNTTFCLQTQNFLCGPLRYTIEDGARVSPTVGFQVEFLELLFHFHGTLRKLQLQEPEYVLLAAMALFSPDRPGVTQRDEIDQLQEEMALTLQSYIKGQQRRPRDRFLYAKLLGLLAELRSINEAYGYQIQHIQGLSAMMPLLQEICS

SMILES | Potency [1] | Potency [2] | Potency [3] | Potency [4] | Potency [5] | Potency [6] | Potency [7] | Potency [8] | Potency [9] | outcome [10] | Potency [11] | Potency [12] | Potency [13] | Potency [14] | Potency [15] | Potency [16]
ClCc1ccccn1 | inactive | inactive | inactive | inactive | inactive | inactive | inactive | inactive | inactive |  |  |  |  |  |  | 
NN=C(N)N | inactive | inactive | inactive | inactive | inactive | inactive |  | inactive |  | inactive | inactive |  |  |  |  | 
CCC[CH2][Sn]([Cl])([CH2]CCC)[CH2]CCC | 1.1 µM (active) | 3.86 µM (active) and 8.63 µM (active) | 2.17 µM (active) and 1.22 µM (active) | 31.8 µM (active) and 39.9 µM (active) | 546 nM (active) and 545 nM (active) | 1.54 µM (active) and 686 nM (active) | inactive | 1.09 µM (active) and 864 nM (active) |  |  |  | 244 nM (active) and 386 nM (active) |  |  |  | 
Cc1ccc([N+](=O)[O-])cc1 | inactive | inactive | inactive | inactive | inactive | inactive | inactive | inactive | inactive |  |  | inactive |  |  |  | 
ClC(Cl)(Cl)c1ccccc1 | inactive | inactive | inactive | inactive | inactive | inactive | inactive | inactive | inactive |  |  |  |  |  |  | 
Clc1cccc(C(Cl)(Cl)Cl)n1 | inactive | inactive | inactive | inactive | inactive | inactive |  | inactive |  |  |  |  |  |  |  | 
CCCCCCCCCC(CC)c1ccc(S(=O)(=O)O)cc1 (stereo not drawn) |  | inactive | 61.8 µM (active) and inactive | inactive | inactive | inactive |  |  |  | inactive | inactive |  |  |  |  | 
CCOP(=O)(O)OCC (tested in a mixture with another compound) | inactive and 17.2 µM (active) | inactive and 60.6 µM (active) | inactive and 54 µM (active) | inactive |  |  |  | inactive and 60.6 µM (active) |  |  |  |  |  |  |  | 
CCN(CC)C(=O)C(C)Oc1cccc2ccccc12 (stereo not drawn) | inactive | inactive |  | inactive | inactive | inactive | 54.9 µM (active) and 61.1 µM (active) | inactive | inactive and 30.6 µM (active) |  |  |  |  |  |  | 
CC(C)Nc1nc(Cl)nc(NC(C)C)n1 | inactive | inactive | inactive | inactive | inactive | inactive | inactive | inactive | inactive |  |  | inactive | inactive | inactive |  | 
CCNc1nc(Cl)nc(NC(C)(C)C#N)n1 | inactive | inactive | inactive | inactive | inactive | inactive | inactive | inactive | inactive |  |  |  |  |  |  | 
O=C(O)CF | inactive | inactive | inactive | inactive | inactive | inactive |  | inactive | inactive |  |  |  |  |  |  | 
COP(=O)(NC(C)=O)SC (stereo not drawn) | inactive | inactive | inactive | inactive | inactive | inactive | inactive | inactive |  |  |  | inactive |  |  |  | 
CNC(=O)CSP(=S)(OC)OC | inactive | inactive | inactive |  | inactive | inactive | inactive | inactive | inactive |  |  |  |  |  |  | 
C[N+](C)(C)CC(=O)[O-] | inactive | inactive | inactive | inactive | inactive | inactive |  | inactive |  |  |  |  |  |  |  | 
CCC/C=N/O | inactive | inactive | inactive | inactive | inactive | inactive | inactive | inactive |  |  |  |  |  |  |  | 
O=[N+]([O-])c1ccc(Nc2ccccc2)cc1 |  | inactive | 27.5 µM (active) and 30.6 µM (active) | inactive | 48.9 µM (active) | 30.9 µM (active) | inactive |  | inactive |  |  |  | inactive | inactive | inactive | inactive
COc1ccc(CO)cc1 | inactive | inactive | inactive |  | inactive | inactive |  | inactive | inactive |  |  |  |  |  |  | 
CC[n+]1c(-c2ccccc2)c2cc(N)ccc2c2ccc(N)cc21 | inactive | inactive | 24.2 µM (active) and 6.68 µM (active) | inactive | 48.3 µM (active) | 30.5 µM (active) | inactive | 24.2 µM (active) |  |  |  | 21.6 µM (active) and 13.3 µM (active) |  |  |  | 
N#CCCCCC#N | inactive | inactive | inactive | inactive | inactive | inactive | inactive | inactive | inactive |  |  |  | inactive | inactive |  | 
C[N+](C)(C)CC(=O)O | inactive | inactive | inactive | inactive | inactive | inactive |  | inactive |  | inactive | inactive |  |  |  |  | 
Nc1ccc([N+](=O)[O-])cc1N | inactive |  | 48.5 µM (active) and 24.3 µM (active) | 79.6 µM (active) | 48.5 µM (active) | 61.1 µM (active) and 27.3 µM (active) |  | 43.2 µM (active) |  |  |  |  | inactive | inactive | 13.7 µM (active) and inactive | 68.5 µM (active) and 68.6 µM (active)
N#Cc1cccnc1 | inactive | inactive | inactive | inactive | inactive | inactive | inactive | inactive | inactive |  |  | inactive | inactive | inactive |  | 
